Test results taken from the supplement of paper PMC10338343.
± gives the standard deviation. The full ranking holds about 3,000 sequences; the median of “pre-steady-state target cleavage rate” is about 0.0079, and the highest 2% start at about 0.2. What follows is part of a selection rich in the highest values, with near analogues and random picks from the rest.

test system: MILI (PIWIL2) piRISC loaded with piRNA #2 (26 nt); test: pre-steady-state target cleavage rate (min^-1); MIWI and MILI are mouse PIWI proteins and EfPiwi is from a freshwater sponge; tags in brackets are library labels; higher = faster piRNA-guided slicing of the target; settings: guide: piRNA #2 5'p-UUAGGUAACCCAGUAGAUCCAGAGGA; auxiliary factor: 500 nM mouse GTSF1
Protocol: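 Cleave-'n-Seq: a library of target RNAs (target site embedded in constant flanks, ACAGCATTCCGCGTTAGTGATATCCG... 5' flank; DNA-blocked outside the site) at 0.1 nM was incubated with 1 nM active mouse MILI or MIWI piRISC (synthetic 5'-monophosphorylated piRNA guide) with or without 500 nM mouse GTSF1 at 33 °C for 1 min to 16 h. Uncleaved targets were sequenced and normalised to non-target controls, and the pooled three trials were fitted to a burst-and-steady-state model to give the pre-steady-state cleavage rate (min^-1; k3 is constrained to at most 1e-4). Sequence is the target site only; target names encode pairing extent (gX:gY) and contiguous / 1-mismatch / 2-mismatch / bulge geometry. Fits with R² ≤ 0 are excluded.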

Row | Sequence | pre-steady-state target cleavage rate
1 | CUUAUCCUCUGGAUCUACUGGGGUUACCUAA | 0.0435 ± 0.012
2 | CUUAACCUCUGGAUUCUACUGGGUUACCUAA | 0.273 ± 0.093
3 | CUUAAGCUCUGGUAUCUACUGGGUUACCUAA | 0.15 ± 0.038
4 | CUUAAGGAGUGGAUCUACAGGGUUUCCUAA | 0.056 ± 0.012
5 | CUUAAGGAGGGGAUCUACUGGGUUACCUAA | 0.0293 ± 0.022
6 | CUUAAGCUCUGGAGCUACUGGGUUACCUAA | 0.0783 ± 0.014
7 | CUUAUCCUCUGGAUGUACAGGGUUACCUAA | 0.135 ± 0.011
8 | CUUAACCUCUGCAUGUACUGGGUUACCUAA | 0.117 ± 0.016
9 | CUUAAGCCCUGGAUCUACUGGGUUACCUAA | 0.202 ± 0.041
10 | CUUAAGGACAGGAUCUACAGGGUUACCUAA | 0.0375 ± 0.014
11 | CUUAUCCUCUGGAUCUACUGGGUUACCUAA [g2:g26:cont:t1A] | 0.125 ± 0.023
12 | CUUAAGGAGUGGAUCUAGUGGGUUACCUAA | 0.0231 ± 0.0069
13 | CUUAACCUCUGCAUCUACAGGGUUACCUAA | 0.0773 ± 0.014
14 | CUUAAGGUCUGGAACUUCUGGGUUACCUAA | 0.0253 ± 0.015
15 | CUUAAGCACUCGAUCUACUGGGUUACCUAA | 0.417 ± 0.15
16 | CUUAUCCUCUGGUCUACUGGGUUACCUAA | 0.983 ± 0.34
17 | CUUAUCCUCUGGCAUCUACUGGGUUACCUAA | 2.56 ± 1.7
18 | CUUAACCUCUCGAUCUACUGGGUUUCCUAA | 0.138 ± 0.035
19 | CUUAACCUCUGGAUCUACUGGGUUACCUAAA | 0.0972 ± 0.022
20 | CUUAACCUCUCGAUCUACUGGGUUACGUAA | 0.052 ± 0.017
21 | CUUAAGCUCUGGAUCUACUGGGUUUCGUAA | 0.0193 ± 0.0086
22 | CUUAUCCUCUGGAAUCUACUGGGUUACCUAA | 0.156 ± 0.035
23 | CUUAAGGUCUGGAUCUACUGGGUUACCUAU [g2:g23:cont:t1U] | 0.101 ± 0.014
24 | CUUAACCUCUGGAUCUGCUGGGUUACCUAA | 0.097 ± 0.028

Row | Sequence | pre-steady-state target cleavage rate
25 | CUUAAGGAGAGGAUCUACAGGGUUACCUUA | 0.0102 ± 0.0051
26 | CUUAUCCUCUGGACCUACUGGGUUACCUAA | 0.0996 ± 0.024
27 | CUUAAGCACUGCAUCUACUGGGUUACCUAA | 0.0725 ± 0.015
28 | CUUAAGGUGUGGAUCUACUGGGUUACCUUA | 0.0353 ± 0.011
29 | CUUAAGGUCUGGAUCUACUGGGUUUACCUAA | 0.0618 ± 0.011
30 | CUUAAGCUCUGGAUCUAAUGGGUUACCUAA | 0.0186 ± 0.0042
31 | CUUAACGUCUGGAUCUACUGGGUUACCUUA | 0.0827 ± 0.015
32 | CUUAUCCUCUGAGAUCUACUGGGUUACCUAA | 0.106 ± 0.02
33 | CUUAAGGACUGGAUCUACUGGGUAUACCUAA | 0.0248 ± 0.016
34 | CUUAAGGAGUGGAUCUUCAGGGUUACCUAA | 0.0231 ± 0.0065
35 | CUUAUCCUCUGGAUCUACUGGGUUUCCAAA | 0.134 ± 0.047
36 | CUUAACCUCUGGAUCUUCUGGGUUACCUAA | 0.0795 ± 0.017
37 | CUUAUCCUCUGGAUCUACUGGGUUACCUGA | 0.838 ± 0.37
38 | CUUAUACCUCUGGAUCUACUGGGUUACCUAA | 0.251 ± 0.058
39 | CUUAAGGAGUGGAUCUACUGGGUCUACCUAA | 0.00823 ± 0.0039
40 | CUUAAGCCUGGAUCUACUGGGUUACCUAA | 0.104 ± 0.026
41 | CUUAACCUCUGAUCUACUGGGUUACCUAA | 0.0852 ± 0.019
42 | CUUAAGCUCUGGUUCUACUGGGUUACCUUA | 0.126 ± 0.036
43 | CUUAAGGAGACCUACUACUGGGUUACACUAA | < 0.0001
44 | CUUAAGCUCUGGAUCUAGUGGGUUUCCUAA | 0.0199 ± 0.0071
45 | CUUAUCCUCUGGAUGUAGUGGGUUACCUAA | 0.0679 ± 0.01
46 | CUUAAGGACUGGAUCUACUGGGUUACCUAG [g2:g22:cont:t1G] | 0.0474 ± 0.017
47 | CUUAACCUCUGGUAUCUACUGGGUUACCUAA | 0.584 ± 0.19
